# Measured values reported in PubChem BioAssay (Tox21).
# Results filed as inconclusive are left out. Unmarked numbers belong to inactive results. Activity calls are given as the source filed them. Calls follow the shape of the full dose curve.
# Test: qHTS assay to identify small molecule agonists of the NFkB signaling pathway - cell viability counter screen (AID 1159515); also: nearly all actives have a fitted effect of over 55% in size
# Settings: NFkB-bla ME-180 viability, CellTiter-Glo luminescence, 5 h; series mostly up to 61 µM; activity, negative = cytotoxic: at the top concentration
# Excerpt: National Center for Advancing Translational Sciences [NCATS]
# NIH Chemical Genomics Center [NCGC]
# U.S. Environmental Protection Agency [EPA]
# National Institutes of Environmental Health Sciences [NIEHS]
# National Toxicology Program [NTP]
# U.S. Food and Drug Administration [FDA]
# Transcription factors and their stimulated target gene expression play pivotal roles across many cellular processes including responses to environmental stimuli. Proper regulation of associated pathways is critical to maintain cell health and function. Constitutive activation of transcription factor pathways has been implicated in tumors as it may block cellular functions such as apoptosis and lead to invasion and metastasis. One important transcription factor that stimulates gene expression in response to cytokines, UV radiation, and other stimuli is nuclear factor-kappa B (NFkB). To measure activation of the NFkB pathway, the CellSensor NFkB-bla ME-180 cell line (Life Technologies, Carlsbad, CA) that stably expresses beta-lactamase reporter gene under the regulation of a NF-kB response element was used. This assay allows measurement of the NFkB pathway activity induced by compounds in a ME-180 cell line. This system quantitates NF-kB activity using a FRET-based assay system where beta-lactamase expression disrupts FRET, allowing for fluorescent measurement of activity. This cell line has been used to screen the Tox21 10K compound library and to identify compounds that induce the NFkB pathway activity. The cytotoxicity of the Tox21 compound library against the NFkB-bla ME-180 cell line was tested in parallel by measuring cell viability using the CellTiter-Glo assay in the same wells.
# Tox21 Assay Protocol Summary:
# NFkB-bla ME-180 cells were dispensed at 2,000 cells/6 uL of assay medium per well into black wall/clear-bottom 1536-well plates using a Multidrop Combi (ThermoFisher Scientific, Waltham, MA) dispenser. After the assay plates were incubated at 37 C and 5% CO2 for an overnight, 23 nL of compounds dissolved in DMSO, positive controls or DMSO only was transferred to the assay plate by a Pintool station (Kalypsys, San Diego, CA). The assay plates were incubated at 37 C and 5% CO2 for 5 hr. One uL of LiveBLAzer B/G FRET substrate (Life Technologies) was added using a Flying Reagent Dispenser (Aurora Discovery, San Diego, CA) and the plates were incubated at room temperature for 1.5 hr. Fluorescence intensity (405 nm excitation, 460 nm and 530 nm emissions) was measured using an Envision plate reader (PerkinElmer, Shelton, CT). For cytotoxicity, 3 ul/well of CellTiter-Glo reagent was added into the assay plates using an FRD. After 30 min incubation at room temperature, the luminescence intensity was measured using a ViewLux plate reader (PerkinElmer).
# % is scaled to controls: 0 for no effect and ±100 for the full control effect; potency is read from the fitted curve at half-maximal effect.
Compound,"activity, negative = cytotoxic",Potency
O=C(/C=C/c1ccc([N+](=O)[O-])cc1)c1ccccc1,0.967%,–
CCCCCCCC/C=C\CCCCCCCC(=O)OCCO,-5.18% [at 78.8 µM],–
O=P(O)(O)Oc1ccccc1,-7.32%,–
COc1ccc2nc(S(=O)Cc3ncc(C)c(OC)c3C)[nH]c2c1 (stereo not given),1.53%,–
COc1ccc(-c2cc(=S)ss2)cc1,5.1%,–
Nc1ccc(N=Nc2ccc(N)cc2)cc1,-8.84%,–
Cc1ccc2nc(N)[nH]c(=O)c2c1Sc1ccncc1,-11.8%,–
COC(OC)OC,0.122%,–
Nc1ccc(NC(=O)c2ccc(N)cc2)cc1,-5.11%,–
COC(=O)CC(C(C)=O)C(=O)OC (stereo not given),7.82%,–
Cc1cccc(C)c1NC(=O)c1cc(S(N)(=O)=O)c(Cl)cc1O,-0.948%,–
CCC(=O)OCc1ccc(OC)cc1,4.65%,–
C=CC(=O)O,3.86%,–
CCCCCCOC(=O)CCCCC,14.2%,–
CCC(CO)(CO)[N+](=O)[O-],0.0342%,–
Oc1cccc2[nH]ccc12,20.2%,–
CCN(CC)CCOc1ccccc1C(=O)CCc1ccccc1,–,12 µM (active)
CC(=O)OCC(=O)[C@@]1(OC(C)=O)[C@@H](C)C[C@H]2[C@@H]3C[C@H](F)C4=CC(=O)C=C[C@]4(C)[C@@]3(F)[C@@H](O)C[C@@]21C,6.15%,–
CC(=O)N[C@@H](Cc1ccc(O)cc1)C(=O)O,0.394%,–
Cc1cccc2sc(N)nc12,4.82% [at 78.8 µM],–

Compound,"activity, negative = cytotoxic",Potency
CCCc1nc2c(C)cc(-c3nc4ccccc4n3C)cc2n1Cc1ccc(-c2ccccc2C(=O)O)cc1,-0.869%,–
CN1CCCN(C(c2ccccc2)c2ccc(Cl)cc2)CC1 (stereo not given),–,12 µM (active)
COC(C)(C)OC,0.562%,–
CC(C(=O)O)c1ccc(C(=O)c2cccs2)cc1 (stereo not given),4.42%,–
CC(C)(O)c1coc(S(=O)(=O)NC(=O)Nc2c3c(cc4c2CCC4)CCC3)c1,4.05%,–
CCCCOC(=O)CCCCC(=O)OCCCC,2.57%,–
CC(C)N=C=NC(C)C,-1.89%,–
COc1cc(C(C)=O)ccc1OCCCN1CCC(c2noc3cc(F)ccc23)CC1,0.573%,–
CS(=O)(=O)c1ccc([C@@H](C[C@H]2CCC(=O)C2)C(=O)Nc2cnccn2)cc1Cl,8.12%,–
CC[C@H]1OC(=O)[C@H](C)[C@@H](O[C@H]2C[C@@](C)(OC)[C@@H](O)[C@H](C)O2)[C@H](C)[C@@H](O[C@@H]2O[C@H](C)C[C@H](N(C)C)[C@H]2O)[C@](C)(O)C[C@@H](C)C(=O)[C@H](C)[C@@H](O)[C@]1(C)O,10.1%,–
FC(F)(F)C(F)(F)C(F)(F)C(F)(F)CCI,7.73% [at 28.5 µM],–
NC(=O)c1ccccc1[N+](=O)[O-],17.5% [at 78.8 µM],–
O=C(O)c1ccc(O)cc1O,-5.92% [at 78.8 µM],–
O[C@@H](CNC[C@H](O)[C@H]1CCc2cc(F)ccc2O1)[C@@H]1CCc2cc(F)ccc2O1,-5.47%,–
CCNc1nc(N)nc(Cl)n1,8.25%,–
CC(=O)C(C)=O,1.12% [at 78.8 µM],–
CCCCC(CC)COS(=O)(=O)O (stereo not given),-13.6%,–
BrC(Br)C(Br)Br,-15.7%,–
COc1cc(S(=O)(=O)Nc2ccccc2)c(OC)cc1N,3.44%,–
CN(C)CC/C=C1\c2ccccc2Sc2ccc(Cl)cc21,-22.5%,–
